biological target: Left-right determination factor 2 (Homo sapiens) (UniProt O00292); assay: LEFTY2 binders on small-molecule microarrays, primary screen, biochemical, small-molecule microarray, 635 nm fluorescence scan (AID 1110); settings: LEFTY2 binding, higher = more signal
Sequence (O00292 whole entry, looked up): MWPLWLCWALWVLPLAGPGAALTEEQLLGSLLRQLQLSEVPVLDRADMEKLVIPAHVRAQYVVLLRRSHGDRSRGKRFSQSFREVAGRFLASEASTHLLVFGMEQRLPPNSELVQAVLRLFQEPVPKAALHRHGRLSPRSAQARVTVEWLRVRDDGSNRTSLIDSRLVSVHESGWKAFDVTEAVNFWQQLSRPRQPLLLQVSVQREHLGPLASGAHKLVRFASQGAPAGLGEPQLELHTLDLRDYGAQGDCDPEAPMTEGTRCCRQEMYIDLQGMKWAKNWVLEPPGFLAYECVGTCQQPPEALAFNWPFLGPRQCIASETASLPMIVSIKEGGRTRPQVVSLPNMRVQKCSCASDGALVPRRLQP

Question: Which composite z-score does the source give for `CCCNC(=O)[C@@H]1c2ccccc2C(=O)N(Cc2ccc(OC(F)(F)F)cc2)[C@H]1c1ccc(CO)cc1` here?
Answer: The composite z-score was -0.144.

Question: With `O=C1OCCC=C[C@H]2OC34C=CCN(Cn5nnc6ccccc65)C(=O)[C@H]3N(CCCO)C(=O)[C@@H]4C12` (stereo not given in full) as the molecule, how does the composite z-score read?
Answer: The composite z-score was -1.02.

Question: How did the composite z-score turn out when `CCOC(=O)C[C@H]1[C@H](OC(=O)c2ccc(-c3ccccc3)cc2)[C@@H](NC(=O)CC(C)C)c2cc(OCCCO)ccc2N1C(=O)c1ccc2ccccc2n1` was run?
Answer: Its composite z-score is 0.218.

Question: With `COCCOC(=O)N1C(=O)[C@@]2(c3cc(C#CC4=CCCCC4)ccc31)[C@H](c1ccccc1OCCO)N1[C@H](c3ccccc3)[C@H](c3ccccc3)OC(=O)[C@H]1[C@@H]2C(=O)NC[C@H](O)c1ccccc1` as the molecule, how does the composite z-score read?
Answer: The composite z-score was 0.869.

Question: How did the composite z-score turn out when `COCCCNC(=O)[C@@]1(Sc2ccc(C)cc2)CC(=O)N(C2Cc3ccccc3C2)[C@@H]1c1ccc(CO)cc1` was run?
Answer: Its composite z-score is -1.15.

Question: With `COc1cc2c(cc1O)C(c1ccc(CN3CCCC3)cc1)N(Cc1cc3c(cc1Br)OCO3)CC2` (stereo not given) as the molecule, how does the composite z-score read?
Answer: The composite z-score was -0.248.

Question: `CC(C)(C)OC(=O)CC[C@@]1(C(=O)NCC(O)CO)N=C(c2ccc(OCCCO)cc2)O[C@@H]1c1ccccc1CN=[N+]=[N-]` (stereo not given in full) was tested. Which composite z-score did it give?
Answer: The composite z-score was -0.222.

Question: Which composite z-score does the source give for `Cc1ccc(S[C@]2(C(=O)NCCN3CCOCC3)CC(=O)N(Cc3ccccc3Cl)[C@@H]2c2ccc(CO)cc2I)cc1` here?
Answer: The composite z-score was -1.45.

Question: Which composite z-score does the source give for `CC1CC/C=C\[C@H]2OC34C=CCN(C(C)(C)C)C(=O)[C@H]3N(CCCCCO)C(=O)[C@@H]4C2C(=O)O1` (stereo not given in full) here?
Answer: Its composite z-score is -0.464.

Question: With `COc1ccc(CCNC(=O)[C@@]2(c3ccc([N+](=O)[O-])cc3)CC(=O)N(C3CCCCC3)[C@@H]2c2ccc(CO)cc2)cc1` as the molecule, how does the composite z-score read?
Answer: Its composite z-score is -0.197.

Question: With `COCCOC(=O)N1C(=O)[C@@]2(c3cc(C#CCNC(N)=O)ccc31)[C@H](C(N)=O)[C@H]1C(=O)O[C@H](c3ccccc3)[C@H](c3ccccc3)N1[C@@H]2c1ccccc1OCCO` as the molecule, how does the composite z-score read?
Answer: The composite z-score was 0.467.

Question: `COC(=O)[C@@H]1N=C(c2ccc(OCCCO)cc2)O[C@@H]1C` was tested. Which composite z-score did it give?
Answer: Its composite z-score is 0.309.

Question: For `O=C(c1ccccc1)N1C(=O)[C@]2(Cc3ccccc31)N=C(c1ccc(OCCCO)cc1)O[C@@H]2c1ccccc1`, which composite z-score is on record?
Answer: The composite z-score was 0.148.

Question: Which composite z-score does the source give for `O=C(NCCN1CCOCC1)[C@@H]1c2ccccc2C(=O)N(C2Cc3ccccc3C2)[C@H]1c1ccc(CO)cc1` here?
Answer: The composite z-score was -1.57.

Question: Which composite z-score does the source give for `CCCCC(CC)C(O)C1C=CC2C(=O)N(C)C(=O)C2N1Nc1ccccc1` (stereo not given) here?
Answer: The composite z-score was -0.303.

Question: How did the composite z-score turn out when `CC[C@@H]1C=C(C(=O)O)[C@H](c2ccc(C#N)cc2)N1S(=O)(=O)c1ccc(C)cc1` was run?
Answer: The composite z-score was 0.635.

Question: How did the composite z-score turn out when `[N-]=[N+]=Nc1ccccc1C[C@@]1(C(N)=O)N=C(c2ccc(OCCCO)cc2)O[C@@H]1c1ccccc1N=[N+]=[N-]` was run?
Answer: The composite z-score was -0.0762.

Question: `C=CC[C@@H](OC(=O)Nc1ccc(SC)cc1)c1ccc(O)c(F)c1` was tested. Which composite z-score did it give?
Answer: The composite z-score was -0.28.

Question: For `CS(=O)(=O)CCOC(=O)C1=CC(c2ccc(CO)cc2)=CC(C2CC2)N(Cc2sc3ccccc3c2Cl)C=C1C(=O)OCCS(C)(=O)=O` (stereo not given), which composite z-score is on record?
Answer: The composite z-score was 0.815.

Question: How did the composite z-score turn out when `CCOC(=O)C[C@H]1[C@H](OC(=O)c2ccccc2-c2ccccc2)[C@@H](NC(=O)c2ccc3ccccc3n2)c2cc(OCCCO)ccc2N1C(=O)Cc1ccc(OC)cc1` was run?
Answer: Its composite z-score is 0.414.

Question: For `CCOC(=O)C1=C[C@@H](C(C)(C)C)N(S(=O)(=O)c2ccc(C)cc2)[C@H]1c1cccc2ccccc12`, which composite z-score is on record?
Answer: Its composite z-score is -0.49.

Question: With `Cc1ccc(S[C@]2(C(=O)O)CC(=O)N(C3CCCCC3)[C@@H]2c2ccc(CO)cc2I)cc1` as the molecule, how does the composite z-score read?
Answer: Its composite z-score is -0.326.

Question: `COc1ccc([Si](C)(C)[C@@H]2[C@@H](CCO)O[C@]3(C(=O)N(Cc4ccccc4)c4ccc(N5C(=O)c6cccc7cccc5c67)cc43)[C@H]2C)cc1` was tested. Which composite z-score did it give?
Answer: Its composite z-score is -0.558.

Question: Which composite z-score does the source give for `O=C(Cc1ccccc1)[C@H]1C2C=CCCC(c3ccccc3)=C2CN1Cc1ccccc1` (stereo not given in full) here?
Answer: The composite z-score was 0.174.

Question: For `COc1ccccc1CN1C(=O)c2ccccc2[C@](Cc2ccccc2I)(C(=O)O)[C@@H]1c1ccc(CO)cc1`, which composite z-score is on record?
Answer: The composite z-score was 0.717.

Question: How did the composite z-score turn out when `Cc1cc(C)c(C(O)C2C=CC3C(=O)N(c4ccccc4)C(=O)C3N2Nc2ccccc2F)c(C)c1` (stereo not given) was run?
Answer: The composite z-score was -0.636.

Question: For `CN(C)c1ccc(C(O)C2C=CC3C(=O)NC(=O)C3N2Nc2ccccn2)cc1` (stereo not given), which composite z-score is on record?
Answer: The composite z-score was 0.883.

Question: `C[N+](C)(C)CCCC[C@@H]1NC(=O)[C@@H]2C[C@H](C(=O)NCCCCCCN)[C@H](c3cccc(OCCO)c3)N2C1=O` was tested. Which composite z-score did it give?
Answer: Its composite z-score is 0.676.

Question: `CCN(CC)c1ccc(N2CC=CC34O[C@@H]5/C=C\CCCOC(=O)C5[C@H]3C(=O)N(C(C)CO)[C@@H]4C2=O)cc1` (stereo not given in full) was tested. Which composite z-score did it give?
Answer: Its composite z-score is -0.469.

Question: For `CCCCC=C[C@@H](NC(=O)OCc1ccccc1Cl)c1ccccc1`, which composite z-score is on record?
Answer: The composite z-score was 0.39.

Question: `CCCN1C(=O)[C@]2(Cc3ccccc31)N=C(c1ccc(OCCCO)cc1)O[C@@H]2c1ccccc1` was tested. Which composite z-score did it give?
Answer: The composite z-score was -0.148.

Question: For `C=CCNC(=O)[C@H]1[C@@H]2C(=O)O[C@@H](c3ccccc3)[C@@H](c3ccccc3)N2[C@@H](c2ccccc2OCCO)[C@]12C(=O)N(C(=O)OCCOC)c1ccc(C#CC3(O)CCCCCC3)cc12`, which composite z-score is on record?
Answer: Its composite z-score is 0.371.

Question: With `CN1C(=O)C2C=CC(C(O)c3cccn3C)N(Nc3ccc([N+](=O)[O-])cc3[N+](=O)[O-])C2C1=O` (stereo not given) as the molecule, how does the composite z-score read?
Answer: Its composite z-score is -0.135.

Question: `CCCCC(CC)C(O)C1C=CC2C(=O)N(c3ccccc3)C(=O)C2N1Nc1ccccc1F` (stereo not given) was tested. Which composite z-score did it give?
Answer: Its composite z-score is -0.285.

Question: Which composite z-score does the source give for `COCCOC(=O)N1C(=O)[C@@]2(c3ccccc31)[C@H](C(=O)NC[C@H](O)c1ccccc1)[C@H]1C(=O)O[C@H](c3ccccc3)[C@H](c3ccccc3)N1[C@@H]2c1ccc(O)cc1` here?
Answer: Its composite z-score is 0.768.

Source: PubChem BioAssay
